“And” between values parts separate entries of the source, which are not always exact repeats. Equal values may be shown once. Where a name gives a salt, the structure may show the parent alone.
Key:
Assay in all cases: thermal shift delta Tm vs DMSO control; higher = stronger stabilization (binding)
Conditions in all cases: 12.5 µM; protein concentration 2 µM
[1] = test system: LOC_OS02G45750-cb003
Outline: (§1)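 Rice kinase domain constructs were expressed in E. coli, purified, and tested by differential scanning fluorimetry with compound added in DMSO. Each well of a 96-well plate held 19.5 μl of 2 μM kinase in 100 mM potassium phosphate pH 7.5, 150 mM NaCl, 10% glycerol and 5 × SYPRO Orange, and fluorescence was read from 25°C to 95°C at 0.05°C/s. The melting temperature shift is the mean of triplicates, taken against protein with DMSO alone after Boltzmann fitting.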

[2] = test system: LOC_OS02G54510-cb004
Outline: as §1

[3] = test system: LOC_OS03G04050-cb001
Outline: as §1

[4] = test system: LOC_OS03G12390-cb001
Outline: as §1

[5] = test system: LOC_OS03G27990-cb004
Outline: as §1

[6] = test system: LOC_OS03G50450-cb001
Outline: as §1

[7] = test system: LOC_OS03G50810-cb003
Outline: as §1

[8] = test system: LOC_OS04G35114-cb001
Outline: as §1

[9] = test system: T1, LOC_OS04G38480-cb003
T1 sequence (whole entry): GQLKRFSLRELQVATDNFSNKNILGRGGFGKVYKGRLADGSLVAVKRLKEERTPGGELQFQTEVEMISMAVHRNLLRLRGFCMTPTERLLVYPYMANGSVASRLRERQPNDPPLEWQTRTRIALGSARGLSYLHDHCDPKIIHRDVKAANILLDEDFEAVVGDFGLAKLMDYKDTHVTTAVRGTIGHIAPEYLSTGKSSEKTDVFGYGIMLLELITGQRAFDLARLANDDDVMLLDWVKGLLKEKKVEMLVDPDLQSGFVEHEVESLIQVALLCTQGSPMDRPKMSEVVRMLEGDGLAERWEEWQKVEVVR
Outline: as §1

[10] = test system: T2, LOC_OS04G41100-cb001
T2 sequence (whole entry): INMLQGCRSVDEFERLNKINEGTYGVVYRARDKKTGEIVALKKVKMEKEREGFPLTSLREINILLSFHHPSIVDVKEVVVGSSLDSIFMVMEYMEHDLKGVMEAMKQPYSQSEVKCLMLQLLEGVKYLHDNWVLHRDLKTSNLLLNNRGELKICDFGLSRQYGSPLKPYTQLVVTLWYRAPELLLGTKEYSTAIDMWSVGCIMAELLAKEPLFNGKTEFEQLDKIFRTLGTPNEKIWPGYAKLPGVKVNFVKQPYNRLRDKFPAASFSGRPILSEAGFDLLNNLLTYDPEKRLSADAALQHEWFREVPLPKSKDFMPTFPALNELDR
Outline: as §1

Structure (SMILES)	thermal shift delta Tm [1]	thermal shift delta Tm [2]	thermal shift delta Tm [3]	thermal shift delta Tm [4]	thermal shift delta Tm [5]	thermal shift delta Tm [6]	thermal shift delta Tm [7]	thermal shift delta Tm [8]	thermal shift delta Tm [9]	thermal shift delta Tm [10]
CCC[C@H](NC(=O)/C(C#N)=C/c1cccc(Br)n1)c1ccccc1 [Degrasyn (WP1130)]	-2.36 °C	-1.29 °C	0.2 °C	-5.26 °C	-3.68 °C	-0.35 °C	-2.71 °C	-2.87 °C	1.05 °C	-0.61 °C
CN(C)C/C=C/C(=O)Nc1cc2c(Nc3ccc(F)c(Cl)c3)ncnc2cc1O[C@H]1CCOC1 [Afatinib (BIBW2992) Dimaleate]	1.42 °C	0.08 °C	0.35 °C	2.3 °C	1.68 °C	0.41 °C	1.38 °C	5.35 °C	2.08 °C	0.45 °C
Cc1ccc(NC(=O)c2ccc(CN3CCN(C)CC3)cc2)cc1Nc1nccc(-c2cccnc2)n1 [Imatinib Mesylate (STI571)]	0.55 °C	0.16 °C	0.17 °C	0.88 °C	-0.03 °C	-0.05 °C	0.09 °C	0.75 °C	0.34 °C	0.59 °C
C[C@@H]1CCN(C(=O)CC#N)C[C@@H]1N(C)c1ncnc2[nH]ccc12	0.35 °C and 0.85 °C	0.3 °C and 0.25 °C	0.21 °C and 0.74 °C	0.19 °C and 0.26 °C	0.12 °C and 0.5 °C	0.32 °C and 0.68 °C	0.11 °C and 0.63 °C	0.38 °C and 0.48 °C	0.3 °C and 0.6 °C	-0.01 °C and 0.47 °C
COC1(c2sc3c(N4CCOCC4)nc(-c4cnc(N)nc4)nc3c2C)COC1	1.67 °C	3.13 °C	-0.01 °C	0.74 °C	0.96 °C	4.14 °C	0.91 °C	2.13 °C	1.11 °C	0.5 °C
CCN1/C(=C/C(C)=O)Sc2ccc(OC)cc21	0.78 °C	0.02 °C	0.22 °C	0.14 °C	0.03 °C	0.66 °C	0.32 °C	0.67 °C	0.6 °C	0.55 °C
O=c1[nH]nc(Sc2ncc([N+](=O)[O-])s2)n1-c1ccc2c(c1)OCCO2	1.36 °C	-0.1 °C	0.22 °C	-1.14 °C	0.03 °C	0.84 °C	-0.33 °C	0.5 °C	3.06 °C	-0.54 °C
Cc1cc(C(C)Nc2ccccc2)c2nc(N3CCOCC3)cc(=O)n2c1 (stereo not given)	-0.62 °C	0.09 °C	0.44 °C	-0.12 °C	0.21 °C	0.33 °C	-0.02 °C	0.33 °C	0.36 °C	0.33 °C
Cn1nccc1Nc1nccc(-c2ccn([C@H](CO)c3ccc(Cl)c(F)c3)c(=O)c2)n1	0.71 °C	0.28 °C	0.29 °C	2.16 °C	0.03 °C	0.11 °C	-0.12 °C	0.45 °C	0.14 °C	2.7 °C
Cc1nc(NC(=O)N2CCC[C@H]2C(N)=O)sc1-c1ccnc(C(C)(C)C(F)(F)F)c1 [Alpelisib (BYL719)]	-0.52 °C	0.02 °C	0.28 °C	0.2 °C	0.55 °C	0.38 °C	0.21 °C	1.56 °C	0.94 °C	0.49 °C
c1cc(-c2cnn3cc(-c4ccc(OCCN5CCCCC5)cc4)cnc23)ccn1 [Dorsomorphin 2HCl]	15.2 °C	0.73 °C	0.67 °C	1.8 °C	9.39 °C	1.81 °C	7.51 °C	9.17 °C	3.72 °C	3.16 °C
CN1CCC(CNc2ccc3ncc(-c4cccc(OC(F)(F)F)c4)n3n2)CC1 [SGI-1776 free base]	3.47 °C	0.36 °C	-0.12 °C	0.16 °C	0.31 °C	0.18 °C	3.02 °C	4.33 °C	1.08 °C	0.53 °C
CC[C@@H]1C(=O)N(C)c2cnc(Nc3ccc(C(=O)NC4CCN(C)CC4)cc3OC)nc2N1C1CCCC1	1.12 °C	0.21 °C	0.16 °C	2.23 °C	-0.16 °C	-0.26 °C	0.11 °C	0.67 °C	-0.31 °C	0.39 °C
COc1ccc(-c2cc3nccn3c(Nc3ncccc3C(N)=O)n2)cc1OC	1.94 °C	0.42 °C	0.72 °C	6.82 °C	0.56 °C	1.07 °C	1.24 °C	1.36 °C	1.69 °C	1.04 °C
N#Cc1cccc(-c2c[nH]c3ncnc(N4CCOCC4)c23)c1	3.36 °C	0.44 °C	0.26 °C	3.14 °C	0.37 °C	-0.1 °C	2.96 °C	5.02 °C	1.08 °C	0.06 °C
O=C(O)CCC(=O)Nc1ccc(Br)cn1 [Bikinin]	0.64 °C	0.11 °C	0.3 °C	0.13 °C	0.19 °C	0.33 °C	0.43 °C	0.74 °C	1.47 °C	0.42 °C
C=CC(=O)Nc1cccc(Nc2nc(Nc3ccc(N4CCN(C(C)=O)CC4)cc3OC)ncc2C(F)(F)F)c1 [Rociletinib (CO-1686, AVL-301)]	1.53 °C	0.29 °C	0.43 °C	11.1 °C	0.66 °C	1.7 °C	2.22 °C	2.08 °C	0.94 °C	0.4 °C
O=c1sn(-c2cccc3ccccc23)c(=O)n1Cc1ccccc1 [Tideglusib]	0 °C	0.35 °C	0.13 °C	-1.57 °C	0.89 °C	0.32 °C	-0.5 °C	2.38 °C	0.78 °C	0.34 °C
Cc1ccc(-n2nc(C(C)(C)C)cc2NC(=O)Nc2ccc(OCCN3CCOCC3)c3ccccc23)cc1 [Doramapimod (BIRB 796)]	-1.12 °C	0.33 °C	0.33 °C	-0.03 °C	0.31 °C	0.1 °C	0.01 °C	0.68 °C	0.95 °C	0.9 °C
